Drawing on PubChem BioAssay AID1458 (National Center for Advancing Translational Sciences (NCATS), 2008), this text covers Potency for 103 compounds.

Screen size: about 210,000 compounds; about 5,900 (2.8%) were called active. Where a call stands in place of a potency, no number is given. About 5% were inconclusive and are not listed. The call rests on the fitted dose curve; in most records, active means well fitted activation curve with a large enough effect; inconclusive means small, poorly fitted or top-dose-only effect; inactive means no such curve, though single readings can be large or run the other way. Many of the other results were omitted from the sample, so actives are more common in it than they were.
Potency means the concentration at half of the fitted maximal effect.

This assay in a line: qHTS Assay for Enhancers of SMN2 Splice Variant Expression. Further: nearly all actives have a fitted effect of over 55% in size. Particulars: HEK293 SMN2-luciferase splicing reporter, luminescence, 30-36 h; series mostly up to 46.1 µM. The procedure, abridged: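 qHTS luciferase splicing reporter: luminescence rises when SMN2 exon 7 is included in transfected HEK293 cells. Compound exposure lasted 30-36 h at 37C, with 4.5 mM final sodium butyrate as control, followed by a ONE-Glo read.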
In general terms: In qHTS, concentration-response curves come from the screen itself.
For the compound `CCCOC(=O)Nc1ccccc1C(N)=O`, the Potency result is “inactive”. The same measure for `COc1cc(Br)cc2cc(S(=O)(=O)c3ccccc3)c(=O)oc12`: “inactive”; for `Cc1ccn2c(Nc3ccc4c(c3)OCCO4)c(-c3ccc(C)s3)nc2c1`: “inactive”; for `C/C=C(\C)C(=O)O[C@H]1CC(C)=C2C(=O)C=C(C)C2[C@@H]2OC(=O)[C@@](C)(OC(=O)C=C(C)C)C21` (stereo partly drawn): “inactive”. The same measure for `Cc1nc(SCCOc2ccc(Cl)cc2)[nH]c(=O)c1Cc1ccccc1`: “inactive”; for `CN(c1nc2ccccc2n2c(-c3ccco3)nnc12)S(=O)(=O)c1ccccc1`: “inactive”; for `COc1cccc(NC(=O)N(Cc2cn(C)c3ccccc23)C2CCCCCC2)c1`: “inactive”. As for `O=C(Cn1c(COc2ccccc2)nc2ccccc21)Nc1cc(Cl)c(Cl)cc1Cl`, the Potency entry was “inactive”. With `O=c1c2cccnc2n(Cc2cccc(F)c2)c(=O)n1Cc1ccccc1Cl` the entry was “inactive”. For `O=C(c1cnn2ccccc12)N1CCc2ccccc21`, the Potency is 11.2 µM (active). The same measure for `COC(=O)c1ccc(Cc2ccccc2)o1`: “inactive”; for `CC(C)Cn1c(=O)c2ccccc2n2c(CCC(=O)N3CCN(c4cccc(Cl)c4)CC3)nnc12`: “inactive”. The same measure for `CCOc1ccc(Nc2nc(Cl)nc(N3CCN(c4ccc(OC)cc4)CC3)n2)cc1`: “inactive”; for `Cc1c(Cl)cnc(NC(=O)COC(=O)c2ccc(S(=O)(=O)NCc3ccco3)cc2)c1Cl`: “inactive”. The same measure for `O=C(Nc1nc2ccc(S(=O)(=O)N3CCCC3)cc2s1)C1CCCO1` (stereo not drawn): “inactive”. On to `O=C(Nc1nc2cc3c(cc2s1)OCCO3)c1cccc(S(=O)(=O)N2CCOCC2)c1`, for which the Potency entry is “inactive”.

Regarding `CCOc1ccc2oc(=O)cc(CN3CCN(C(=O)c4ccc(F)cc4)CC3)c2c1`, the Potency result is “inactive”. With `O=C(Nc1ccc(S(=O)(=O)N2CCCCC2)cc1)c1cnccn1`, the Potency entry is “inactive”.

Regarding `COc1ccccc1-c1cc2nc(C)c(CCC(=O)O)c(C)n2n1`, the Potency entry was “inactive”. The same measure for `COc1ccc(N2CCN(c3cc(C)nc4nncn34)CC2)cc1`: “inactive”.

With `O=C(Nc1ccc2c(c1)OCCO2)C(c1ccc(F)cc1)N1CCCCC1` (stereo not drawn), the Potency entry is “inactive”. With `Cc1ccc2nc(-c3cccc(Br)c3)cc(C(=O)Nn3cnnc3)c2c1` the figure was 12.6 µM (active).

On to `Brc1ccc(C2CC(c3ccccc3)=Nc3ccccc3N2)cc1` (stereo not drawn), for which the Potency is 11.2 µM (active). The same measure for `CCC(=O)N1CCc2cc(S(=O)(=O)CCC(=O)N3CCN(c4ccccc4F)CC3)ccc21`: “inactive”. With `N/C(=N\OC(=O)c1ccc([N+](=O)[O-])cc1)c1ccccn1` the figure was 6.31 µM (active); with `NS(=O)(=O)c1ccc(NC(=O)COc2ccc(S(=O)(=O)NC3CCCCC3)cc2)cc1`, “inactive”. With `COc1ccccc1C(=O)Nc1c(C(=O)Nc2ccc(C)cc2)oc2ccccc12`, the Potency entry is “inactive”.

As to `O=C(c1cc(-c2ccc(F)cc2)on1)N1CCN(c2ccc(F)cc2)CC1`, the Potency entry was “inactive”. The same measure for `CCN(CC)c1cc(NC2CCCCC2)c2c3c(onc13)-c1ccccc1C2=O`: “inactive”; for `O=c1cc(CSc2ccc(Cl)cc2)nc(N2CCOCC2)[nH]1`: “inactive”; for `Cc1cc2nc(SCCN3CCOCC3)[nH]c2cc1C`: 14.1 µM (active). On to `COc1cccc(CNC(=O)C(NS(=O)(=O)c2ccc3nc(C)sc3c2)C(C)C)c1` (stereo not drawn), for which the Potency entry is “inactive”. With `CCOc1ccc(-c2cc3nc(C4CCN(C(=O)OC(C)(C)C)CC4)c(C(=O)Nc4ccc(C(=O)OC)cc4)cn3n2)cc1` the entry was “inactive”. Regarding `CCCCCc1ccc(-c2ccc(C(=O)O)cc2)nc1`, the Potency was 3.98 µM (active). For `COc1cccc(N2CCN(S(=O)(=O)c3cc(Br)cc4c3N(C(=O)C3CC3)CC4)CC2)c1`, the Potency result is “inactive”. As to `O=C(Nc1ccc2oc(-c3ccccc3F)nc2c1)c1ccco1`, the Potency is 11.2 µM (active). The same measure for `O=C(NCCCO)c1nn(-c2ccc(Cl)cc2)nc1CO`: “inactive”; for `O=C(NCc1ccco1)c1cccn2c(=O)c3c4c(sc3nc12)CCCC4`: “inactive”. With `CCc1c(C)sc(NC(=O)/C=C/c2ccc3c(c2)OCO3)c1C(=O)OC` the entry was “inactive”; with `Cc1cc(Nc2ccccc2)n(CCC#N)n1`, “inactive”. With `Cc1nc2nc(SCC(=O)N(Cc3ccccc3)C(C)C)nn2c(C)c1Cc1ccccc1Cl`, the Potency entry is “inactive”. Turning to `O=C(NCc1ccc2c(c1)OCO2)c1ccc(Cl)s1`, the Potency result is “inactive”. With `Cc1ccc2nc3c(cc(C(=O)NC4CCCCC4)c(=N)n3C(C)C)c(=O)n2c1`, the Potency result is “inactive”.

In the case of `Cc1cc(C)c(C#N)c(SCC(=O)Nc2ccccc2)n1`, the Potency was 12.6 µM (active). With `CC(C)c1ccc(Cn2c(COc3ccccc3)nc3ccccc32)cc1` the entry was “inactive”.

Take `Cc1cccc(N2CCN(C(=O)c3ccc4c(c3)CCN4S(=O)(=O)c3ccccc3)CC2)c1C`: the Potency entry was “inactive”. `CCc1ccc(-c2nnn(Cc3nc4ccccc4s3)n2)cc1`: the Potency entry was “inactive”. The same measure for `Clc1ccc2nc(CSc3ccccc3)cn2c1`: 3.16 µM (active); for `Cc1ccc(C(=O)OCc2nc(N)nc(Nc3ccccc3C)n2)cc1`: “inactive”. The same measure for `Cc1nc(NC(=O)C23CCC(C)(C(=O)O2)C3(C)C)sc1C` (stereo not drawn): “inactive”; for `CCOC(=O)c1ccc(NC(=O)CC2C(=O)N(c3cccc(OC)c3)C(=O)N2C2CCCCC2)cc1` (stereo not drawn): “inactive”; for `COc1ccccc1N=Cc1c(O)c2ccccc2oc1=O`: “inactive”.

`COc1ccc(C(CC(=O)O)NC(=O)Cc2ccccc2)cc1` (stereo not drawn): the Potency result is “inactive”. Regarding `CCN(CC)S(=O)(=O)c1ccc2c(c1)N(CC(=O)NCC(C)c1ccccc1)C(=O)CO2` (stereo not drawn), the Potency result was “inactive”.

Take `CCS(=O)(=O)N1Cc2ccccc2CC1C(=O)Nc1nc2ccc(F)cc2s1` (stereo not drawn): the Potency was 14.1 µM (active). With `Cc1cc(C)c(NC(=O)CCc2c(C)nc3c(c(C)nn3C(C)(C)C)c2C)c(C)c1` the entry was “inactive”; with `CCN(CC)S(=O)(=O)c1ccc(C(=O)N=c2sc3cccc(OC)c3n2C)cc1`, “inactive”. In the case of `Cc1ccc(C(=O)Cn2cccn2)cc1`, the Potency result was “inactive”.

For the compound `COCC(=O)N=Nc1c(O)[nH]c2ccccc12`, the Potency entry was “inactive”. The same measure for `COCCNC(=O)C(c1ccc(C)o1)N(Cc1ccccc1)C(=O)Cn1nnc2ccccc21` (stereo not drawn): “inactive”; for `CC(C)(C)c1ccc(/C=C/C(=O)NC2CCS(=O)(=O)C2)cc1` (stereo not drawn): “inactive”. The same measure for `O=c1oc2ccccc2cc1-c1csc(Nc2ccc(O)cc2)n1`: 11.2 µM (active); for `COc1ccc(CNC(=O)Cn2nnc(-c3ccc(S(C)(=O)=O)cc3)n2)cc1`: “inactive”. As for `CCCCNC(=O)c1ccc2c(c1)NC(=O)C(C(C)C)N2` (stereo not drawn), the Potency entry was “inactive”. Consider `COc1cccc2sc(N(CCCN(C)C)C(=O)C(c3ccccc3)c3ccccc3)nc12`, for which the Potency entry was “inactive”. As for `CCc1nc2c(cnn2-c2ccc(C)cc2)c(=O)n1-c1ccc(C)cc1`, the Potency result was “inactive”. As for `CCc1nccn1S(=O)(=O)c1cc(Br)ccc1Br`, the Potency result was “inactive”. Take `Cc1nc2ccc(NC(=O)C(F)(F)F)cc2o1`: the Potency result was “inactive”. The same measure for `CCOC(=O)c1ccc(NC(=O)CCn2c(=O)oc3ccccc32)cc1`: “inactive”; for `O=C(NCCC1=CCCCC1)C1CCN(Cc2cnn(-c3ccccc3)c2-n2cccc2)CC1`: “inactive”. `COc1ccc2oc(-c3cccc(NC(=O)CSc4ccc(Cl)cc4)c3)nc2c1`: the Potency is 8.91 µM (active).

Take `COc1ccc(N/N=C2/CCCCC2=O)cc1`: the Potency entry is “inactive”. For the compound `CCc1nn(CCCC(=O)NCc2ccccc2OC)c(=O)c2cc3occc3n12`, the Potency result was “inactive”.

Turning to `O=C(c1ccco1)n1nc(-c2ccc(Cl)cc2)nc1NCc1ccccc1`, the Potency entry was “inactive”. In the case of `CCOc1ccc(-c2n[nH]c3c2C(c2ccccc2OC)N(c2ccc(Br)cc2)C3=O)cc1` (stereo not drawn), the Potency entry was “inactive”. With `Cc1ccc(C)c(Nc2nnc(-c3ccc(C)c(S(=O)(=O)N4CCCCC4)c3)c3ccccc23)c1` the entry was “inactive”; with `C/C(=N\NS(=O)(=O)c1ccc(Br)cc1)c1cccs1`, “inactive”. For `CCOCCCNC(=O)c1c(NC(=O)Cc2coc3ccc(C)cc23)sc2c1CCC2`, the Potency entry was “inactive”. For the compound `CCc1ccc(CNC(=O)c2cc3cc4ccc(OC)cc4nc3o2)cc1`, the Potency result was “inactive”.

`Cn1c(=O)c(C(=O)O)nn(-c2ccccc2)c1=O`: the Potency result was “inactive”. The same measure for `CC(C)CNC(=O)C(=O)Nc1ccc(N(C)C)cc1`: 11.2 µM (active). With `Cc1cc(C)c2oc(C(=O)Nc3ccc(S(=O)(=O)Nc4nccc(C)n4)cc3)cc(=O)c2c1` the entry was “inactive”; with `CCN1CCc2nc3sc(C(=O)Nc4ccccc4OC(F)(F)F)c(N)c3cc2C1`, “inactive”.

On to `COc1ccc2[nH]cc(CCNc3ncnc4ccc(-c5ccccc5CN(C)C)cc34)c2c1`, for which the Potency result was “inactive”. The same measure for `O=C(Cn1c(=S)nc2ccccn21)N1CCc2ccccc2C1`: 12.6 µM (active); for `C/C=C(\C)C(=O)OC1C(OC(=O)C2(C)OC2C)c2cc3ccc(=O)oc3cc2OC1(C)C` (stereo not drawn): “inactive”. With `Cc1cccc(/C(N)=N/OC(=O)c2ccccc2Cl)c1` the figure was 11.2 µM (active). The same measure for `c1ccc(CSc2nnc(-c3ccco3)c(-c3ccco3)n2)cc1`: “inactive”; for `Cc1cc(-c2ccccc2)n2nc(C)c(-c3ccccc3)c2n1`: “inactive”; for `OC(c1nnc(-c2ccccc2)o1)c1cccs1` (stereo not drawn): “inactive”. Consider `COc1ccc(OC)c(/C=C/C(=O)OCC(=O)Nc2ccc3c(c2)OCCO3)c1`, for which the Potency result was “inactive”. Regarding `COC(=O)c1c(NC(=O)c2cc(=O)c3c(C)cc(C)cc3o2)sc2c1CCCC2`, the Potency entry was “inactive”. For `CCN(CC)C(=O)c1sc2nc(-c3ccccc3)ccc2c1N`, the Potency was 7.94 µM (active). For `Cc1ccc(S(=O)(=O)N(C)CC(=O)NC2CCCC2)cc1`, the Potency result is “inactive”. Regarding `CCOC(=O)/C(C#N)=C/c1ccc(OCC(=O)Nc2ccccc2)c(OC)c1`, the Potency result is “inactive”. With `CC(C)CC(=O)NC(=S)Nc1cc(C(=O)O)ccc1Cl` the entry was “inactive”; with `Nc1nc(NCCCN2CCOCC2)nc(Nc2ccccc2)c1[N+](=O)[O-]`, “inactive”. Turning to `Cc1cc(C)c2nc(NC(=O)C3CCCO3)sc2c1` (stereo not drawn), the Potency was 12.6 µM (active). The same measure for `Cc1c(CNC2CCCCC2)c(C(=O)O)c(C)n1Cc1cccc(Cl)c1`: “inactive”; for `CCN(CC)c1ccc(/C=N/Nc2nc(C)cc(C)n2)c(O)c1`: “inactive”; for `O=C(Nc1cccc(NC(=O)c2ccco2)c1)c1cnccn1`: “inactive”. The same measure for `Cc1ccc(Cl)cc1N1CCN(C(=O)C2CCC(CNS(=O)(=O)c3cccs3)CC2)CC1` (stereo not drawn): “inactive”; for `CCc1nnc(NC(=O)c2c(O)c3c([nH]c2=O)CCCC3)s1`: 14.1 µM (active).
